What was measured:
Assay in all cases: DAPPL (digital affinity profiling via proximity ligation, sequencing); 10 mM Tris-HCl pH 7.5, 50 mM NaCl, 1 mM DTT, 4% glycerol, room temperature, 30 min; GST-TFs on glutathione beads, 16-mer random dsDNA library, 0.1% formaldehyde crosslink after washing; high values mean tight binding
FLI1 = target: T1, FLI1 (Homo sapiens, UniProt Q01543 1-452); details: protein: recombinant; tags: N-terminal GST; dsDNA, one strand shown
T1 sequence: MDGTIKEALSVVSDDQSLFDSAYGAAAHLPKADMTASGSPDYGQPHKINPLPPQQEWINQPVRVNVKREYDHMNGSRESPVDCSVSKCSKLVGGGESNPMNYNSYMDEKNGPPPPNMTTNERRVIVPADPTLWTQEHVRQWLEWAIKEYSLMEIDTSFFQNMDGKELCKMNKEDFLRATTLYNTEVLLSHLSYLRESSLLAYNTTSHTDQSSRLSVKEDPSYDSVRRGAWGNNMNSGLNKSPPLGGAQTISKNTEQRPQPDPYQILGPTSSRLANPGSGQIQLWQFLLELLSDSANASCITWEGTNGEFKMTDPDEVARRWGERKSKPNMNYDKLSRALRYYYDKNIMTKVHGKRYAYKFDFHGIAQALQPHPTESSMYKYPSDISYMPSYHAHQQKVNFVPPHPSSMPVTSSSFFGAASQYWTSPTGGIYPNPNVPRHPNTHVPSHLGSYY
Procedure, shortened: (§1)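 GST fusions of human transcription factors were expressed in yeast and captured with glutathione beads. Once given DNA barcodes and pooled alongside a tag-only sample, they were incubated for 30 min at room temperature with 200 nmole of a random double-stranded 16-mer DNA library in Tris/NaCl/DTT/glycerol buffer, then washed, crosslinked (0.1% formaldehyde), proximity-ligated, PCR-amplified and sequenced on an Illumina NextSeq500. The binding signal of each hexamer is its read frequency for a factor divided by its frequency for the tag-only sample.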

ELK1 = target: T2, ELK1 (Homo sapiens, UniProt P19419 1-428); details: protein: recombinant; tags: N-terminal GST; dsDNA, one strand shown
T2 sequence: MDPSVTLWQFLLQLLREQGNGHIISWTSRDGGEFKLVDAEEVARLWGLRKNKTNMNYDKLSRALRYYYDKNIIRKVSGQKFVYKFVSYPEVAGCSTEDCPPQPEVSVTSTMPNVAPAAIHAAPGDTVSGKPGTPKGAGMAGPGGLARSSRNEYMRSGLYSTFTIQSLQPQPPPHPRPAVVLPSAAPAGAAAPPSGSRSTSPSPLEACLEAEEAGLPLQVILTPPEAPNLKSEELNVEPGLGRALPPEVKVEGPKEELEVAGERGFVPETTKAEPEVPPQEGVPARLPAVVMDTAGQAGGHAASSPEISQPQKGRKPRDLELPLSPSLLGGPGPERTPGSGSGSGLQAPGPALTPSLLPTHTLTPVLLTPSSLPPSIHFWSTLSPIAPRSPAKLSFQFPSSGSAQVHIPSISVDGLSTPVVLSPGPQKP
Procedure, shortened: as §1

GABPA = target: T3, GABPA (Homo sapiens, UniProt Q06546 1-454); details: protein: recombinant; tags: N-terminal GST; dsDNA, one strand shown
T3 sequence: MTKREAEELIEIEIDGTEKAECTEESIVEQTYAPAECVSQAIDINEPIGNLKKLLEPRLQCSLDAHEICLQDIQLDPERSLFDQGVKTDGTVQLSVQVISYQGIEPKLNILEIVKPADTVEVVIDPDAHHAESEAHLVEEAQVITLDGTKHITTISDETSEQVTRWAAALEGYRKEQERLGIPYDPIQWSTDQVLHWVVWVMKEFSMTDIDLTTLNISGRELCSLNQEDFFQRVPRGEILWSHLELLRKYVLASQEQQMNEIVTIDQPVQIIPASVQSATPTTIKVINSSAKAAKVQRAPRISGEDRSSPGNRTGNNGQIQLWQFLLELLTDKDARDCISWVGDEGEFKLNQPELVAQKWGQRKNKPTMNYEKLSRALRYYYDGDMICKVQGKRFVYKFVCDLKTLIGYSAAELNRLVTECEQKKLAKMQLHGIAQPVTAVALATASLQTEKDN
Procedure, shortened: as §1

ERG = target: T4, ERG (Homo sapiens, UniProt P11308 1-479); details: protein: recombinant; tags: N-terminal GST; dsDNA, one strand shown
T4 sequence: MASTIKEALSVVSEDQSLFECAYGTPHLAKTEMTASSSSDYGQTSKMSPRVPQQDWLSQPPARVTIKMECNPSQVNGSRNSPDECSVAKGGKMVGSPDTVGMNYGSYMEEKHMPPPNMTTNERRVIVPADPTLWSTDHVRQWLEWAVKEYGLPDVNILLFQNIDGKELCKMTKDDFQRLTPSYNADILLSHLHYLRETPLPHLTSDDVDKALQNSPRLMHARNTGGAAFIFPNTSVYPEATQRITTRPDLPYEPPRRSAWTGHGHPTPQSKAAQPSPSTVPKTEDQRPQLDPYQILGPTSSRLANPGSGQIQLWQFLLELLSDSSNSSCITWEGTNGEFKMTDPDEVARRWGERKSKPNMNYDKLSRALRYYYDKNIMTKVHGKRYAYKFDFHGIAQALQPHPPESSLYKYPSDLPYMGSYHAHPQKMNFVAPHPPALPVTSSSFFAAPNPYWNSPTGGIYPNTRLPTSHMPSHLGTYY
Procedure, shortened: as §1

ELF1 = ELF1 (Homo sapiens, UniProt P32519 1-619); details: protein: recombinant; tags: N-terminal GST; dsDNA, one strand shown
Procedure, shortened: as §1

EHF = target: T5, EHF (Homo sapiens, UniProt Q9NZC4 1-300); details: protein: recombinant; tags: N-terminal GST; dsDNA, one strand shown
T5 sequence: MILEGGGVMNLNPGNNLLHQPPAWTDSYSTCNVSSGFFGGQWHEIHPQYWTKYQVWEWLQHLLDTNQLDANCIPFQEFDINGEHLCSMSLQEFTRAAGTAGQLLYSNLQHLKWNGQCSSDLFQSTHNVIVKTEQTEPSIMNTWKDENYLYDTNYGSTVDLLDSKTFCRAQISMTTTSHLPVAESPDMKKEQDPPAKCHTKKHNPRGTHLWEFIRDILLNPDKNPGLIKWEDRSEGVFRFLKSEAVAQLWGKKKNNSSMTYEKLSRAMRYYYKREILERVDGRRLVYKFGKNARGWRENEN
Procedure, shortened: as §1

SPI1 = SPI1 (Homo sapiens, UniProt P17947 1-270); details: protein: recombinant; tags: N-terminal GST; dsDNA, one strand shown
Procedure, shortened: as §1

SPIB = SPIB (Homo sapiens, UniProt Q01892 1-262); details: protein: recombinant; tags: N-terminal GST; dsDNA, one strand shown
Procedure, shortened: as §1

ELK3 = target: T6, ELK3 (Homo sapiens, UniProt P41970 1-407); details: protein: recombinant; tags: N-terminal GST; dsDNA, one strand shown
T6 sequence: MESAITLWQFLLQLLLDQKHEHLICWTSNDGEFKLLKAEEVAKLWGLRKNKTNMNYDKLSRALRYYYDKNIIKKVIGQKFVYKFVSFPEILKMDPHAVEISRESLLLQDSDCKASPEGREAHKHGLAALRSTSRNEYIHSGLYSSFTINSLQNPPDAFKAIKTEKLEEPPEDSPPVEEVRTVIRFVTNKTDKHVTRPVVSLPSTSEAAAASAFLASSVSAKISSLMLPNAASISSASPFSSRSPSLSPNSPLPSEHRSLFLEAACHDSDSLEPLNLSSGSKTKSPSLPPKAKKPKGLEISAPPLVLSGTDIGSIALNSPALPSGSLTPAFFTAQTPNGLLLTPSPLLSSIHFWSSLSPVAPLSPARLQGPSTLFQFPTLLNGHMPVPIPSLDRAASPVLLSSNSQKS
Procedure, shortened: as §1

FEV = target: T7, FEV (Homo sapiens, UniProt Q99581 1-238); details: protein: recombinant; tags: N-terminal GST; dsDNA, one strand shown
T7 sequence: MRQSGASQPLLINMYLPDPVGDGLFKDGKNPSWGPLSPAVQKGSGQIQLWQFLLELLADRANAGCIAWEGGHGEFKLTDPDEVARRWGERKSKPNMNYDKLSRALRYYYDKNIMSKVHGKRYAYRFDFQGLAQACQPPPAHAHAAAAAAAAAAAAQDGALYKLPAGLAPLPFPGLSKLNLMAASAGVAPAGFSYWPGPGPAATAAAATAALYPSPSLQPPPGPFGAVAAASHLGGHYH
Procedure, shortened: as §1

ETV5 = ETV5 (Homo sapiens, UniProt P41161 1-510); details: protein: recombinant; tags: N-terminal GST; dsDNA, one strand shown
Procedure, shortened: as §1

HSF1 = HSF1 (Homo sapiens, UniProt Q00613 1-529); details: protein: recombinant; tags: N-terminal GST; chain copies: 3; dsDNA, one strand shown
Procedure, shortened: as §1

SPIC = target: T8, SPIC (Homo sapiens, UniProt Q8N5J4 1-248); details: protein: recombinant; tags: N-terminal GST; dsDNA, one strand shown
T8 sequence: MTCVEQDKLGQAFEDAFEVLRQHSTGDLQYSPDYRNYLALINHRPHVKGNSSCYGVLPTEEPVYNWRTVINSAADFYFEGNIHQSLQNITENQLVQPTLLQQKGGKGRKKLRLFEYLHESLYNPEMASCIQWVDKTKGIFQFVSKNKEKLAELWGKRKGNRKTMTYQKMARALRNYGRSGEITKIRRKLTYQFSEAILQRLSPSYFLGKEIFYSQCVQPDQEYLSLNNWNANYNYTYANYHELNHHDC
Procedure, shortened: as §1

ELF4 = ELF4 (Homo sapiens, UniProt Q99607 1-663); details: protein: recombinant; tags: N-terminal GST; dsDNA, one strand shown
Procedure, shortened: as §1

ELK4 = target: T9, ELK4 (Homo sapiens, UniProt P28324-2 1-405); details: protein: recombinant; tags: N-terminal GST; dsDNA, one strand shown
T9 sequence: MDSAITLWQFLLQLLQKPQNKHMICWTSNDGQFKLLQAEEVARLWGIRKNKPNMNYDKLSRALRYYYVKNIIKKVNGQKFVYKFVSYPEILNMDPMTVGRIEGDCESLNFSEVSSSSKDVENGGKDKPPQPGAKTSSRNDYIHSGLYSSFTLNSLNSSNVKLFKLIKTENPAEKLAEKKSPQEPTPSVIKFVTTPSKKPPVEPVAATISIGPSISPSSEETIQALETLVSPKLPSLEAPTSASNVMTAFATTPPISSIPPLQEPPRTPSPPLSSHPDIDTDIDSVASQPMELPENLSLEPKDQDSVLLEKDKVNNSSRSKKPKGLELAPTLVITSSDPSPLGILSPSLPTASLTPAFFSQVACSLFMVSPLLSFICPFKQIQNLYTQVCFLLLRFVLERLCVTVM
Procedure, shortened: as §1

ETV2 = target: T10, ETV2 (Homo sapiens, UniProt O00321 1-342); details: protein: recombinant; tags: N-terminal GST; dsDNA, one strand shown
T10 sequence: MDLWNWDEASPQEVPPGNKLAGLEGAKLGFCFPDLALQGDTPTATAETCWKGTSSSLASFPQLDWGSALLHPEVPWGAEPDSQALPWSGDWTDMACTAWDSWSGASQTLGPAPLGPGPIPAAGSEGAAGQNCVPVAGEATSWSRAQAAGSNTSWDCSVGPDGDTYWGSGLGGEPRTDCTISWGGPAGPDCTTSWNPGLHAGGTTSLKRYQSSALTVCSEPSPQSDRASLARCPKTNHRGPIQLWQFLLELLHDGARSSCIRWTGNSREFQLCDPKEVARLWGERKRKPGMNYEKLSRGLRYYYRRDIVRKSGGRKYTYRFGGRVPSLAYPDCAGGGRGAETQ
Procedure, shortened: as §1

ELF3 = target: T11, ELF3 (Homo sapiens, UniProt P78545 1-371); details: protein: recombinant; tags: N-terminal GST; dsDNA, one strand shown
T11 sequence: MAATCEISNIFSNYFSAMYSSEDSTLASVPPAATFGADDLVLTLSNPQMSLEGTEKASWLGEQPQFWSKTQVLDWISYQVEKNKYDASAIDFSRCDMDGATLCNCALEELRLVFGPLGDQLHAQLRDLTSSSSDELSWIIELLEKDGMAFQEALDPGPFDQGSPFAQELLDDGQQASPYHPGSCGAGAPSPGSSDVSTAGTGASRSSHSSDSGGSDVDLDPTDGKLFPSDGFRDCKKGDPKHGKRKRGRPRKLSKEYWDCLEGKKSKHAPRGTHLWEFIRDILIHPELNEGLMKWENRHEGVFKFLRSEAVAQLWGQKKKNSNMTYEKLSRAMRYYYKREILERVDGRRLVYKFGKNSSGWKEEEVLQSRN
Procedure, shortened: as §1

CRX = CRX (Homo sapiens, UniProt O43186 1-299); details: protein: recombinant; tags: N-terminal GST; dsDNA, one strand shown
Procedure, shortened: as §1

ETV1 = ETV1 (Homo sapiens, UniProt P50549 1-477); details: protein: recombinant; tags: N-terminal GST; dsDNA, one strand shown
Procedure, shortened: as §1

Chain of ETV5 (P41161 whole entry): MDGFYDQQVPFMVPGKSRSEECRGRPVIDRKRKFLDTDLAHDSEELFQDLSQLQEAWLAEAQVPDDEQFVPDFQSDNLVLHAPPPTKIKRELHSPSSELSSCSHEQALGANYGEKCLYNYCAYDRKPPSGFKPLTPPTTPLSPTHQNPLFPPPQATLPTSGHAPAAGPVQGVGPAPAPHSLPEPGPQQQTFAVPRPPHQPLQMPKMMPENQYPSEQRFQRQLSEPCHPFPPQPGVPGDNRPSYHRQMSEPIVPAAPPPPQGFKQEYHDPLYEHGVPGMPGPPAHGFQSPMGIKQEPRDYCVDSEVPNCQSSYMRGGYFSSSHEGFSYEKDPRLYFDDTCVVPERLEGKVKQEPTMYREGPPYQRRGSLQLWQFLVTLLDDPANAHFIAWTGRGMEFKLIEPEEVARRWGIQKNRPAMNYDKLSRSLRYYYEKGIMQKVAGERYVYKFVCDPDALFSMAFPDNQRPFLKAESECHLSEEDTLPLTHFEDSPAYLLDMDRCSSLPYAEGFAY
Chain of HSF1 (Q00613 whole entry): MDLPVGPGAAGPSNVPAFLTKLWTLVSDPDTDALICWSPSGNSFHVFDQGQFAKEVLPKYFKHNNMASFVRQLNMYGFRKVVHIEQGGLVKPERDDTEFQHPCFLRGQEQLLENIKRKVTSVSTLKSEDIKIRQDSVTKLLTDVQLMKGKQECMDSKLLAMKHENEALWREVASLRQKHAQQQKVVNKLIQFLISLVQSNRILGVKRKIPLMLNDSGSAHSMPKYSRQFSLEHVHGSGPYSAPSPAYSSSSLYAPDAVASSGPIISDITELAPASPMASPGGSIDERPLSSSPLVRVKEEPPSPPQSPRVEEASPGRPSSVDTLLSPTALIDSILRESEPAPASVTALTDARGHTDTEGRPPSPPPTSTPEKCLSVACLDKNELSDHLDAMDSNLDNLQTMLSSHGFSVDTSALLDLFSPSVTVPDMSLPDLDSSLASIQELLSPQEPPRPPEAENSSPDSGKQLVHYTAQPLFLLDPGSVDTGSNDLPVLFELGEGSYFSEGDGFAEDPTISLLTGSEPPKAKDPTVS
Chain of ETV1 (P50549 whole entry): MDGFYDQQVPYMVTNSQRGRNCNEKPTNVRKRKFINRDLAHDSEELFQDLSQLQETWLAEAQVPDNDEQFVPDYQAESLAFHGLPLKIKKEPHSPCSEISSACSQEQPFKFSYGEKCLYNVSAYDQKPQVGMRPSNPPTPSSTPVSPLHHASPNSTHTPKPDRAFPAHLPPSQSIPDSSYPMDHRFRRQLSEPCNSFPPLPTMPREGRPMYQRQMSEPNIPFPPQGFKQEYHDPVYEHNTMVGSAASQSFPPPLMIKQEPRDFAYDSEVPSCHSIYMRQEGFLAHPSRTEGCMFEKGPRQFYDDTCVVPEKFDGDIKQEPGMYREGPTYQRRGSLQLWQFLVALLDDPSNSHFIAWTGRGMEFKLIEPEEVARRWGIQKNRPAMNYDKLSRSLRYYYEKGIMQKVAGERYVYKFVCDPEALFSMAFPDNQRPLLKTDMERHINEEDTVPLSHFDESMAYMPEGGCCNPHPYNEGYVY
Chain of SPIB (Q01892 whole entry): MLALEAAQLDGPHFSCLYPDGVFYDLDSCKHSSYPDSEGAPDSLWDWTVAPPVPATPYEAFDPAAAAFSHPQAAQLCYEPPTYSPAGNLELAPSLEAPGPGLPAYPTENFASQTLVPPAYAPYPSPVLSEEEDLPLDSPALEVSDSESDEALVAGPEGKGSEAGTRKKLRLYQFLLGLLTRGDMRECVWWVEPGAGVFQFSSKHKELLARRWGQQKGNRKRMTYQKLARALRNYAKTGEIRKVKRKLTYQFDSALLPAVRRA
Chain of ELF4 (Q99607 whole entry): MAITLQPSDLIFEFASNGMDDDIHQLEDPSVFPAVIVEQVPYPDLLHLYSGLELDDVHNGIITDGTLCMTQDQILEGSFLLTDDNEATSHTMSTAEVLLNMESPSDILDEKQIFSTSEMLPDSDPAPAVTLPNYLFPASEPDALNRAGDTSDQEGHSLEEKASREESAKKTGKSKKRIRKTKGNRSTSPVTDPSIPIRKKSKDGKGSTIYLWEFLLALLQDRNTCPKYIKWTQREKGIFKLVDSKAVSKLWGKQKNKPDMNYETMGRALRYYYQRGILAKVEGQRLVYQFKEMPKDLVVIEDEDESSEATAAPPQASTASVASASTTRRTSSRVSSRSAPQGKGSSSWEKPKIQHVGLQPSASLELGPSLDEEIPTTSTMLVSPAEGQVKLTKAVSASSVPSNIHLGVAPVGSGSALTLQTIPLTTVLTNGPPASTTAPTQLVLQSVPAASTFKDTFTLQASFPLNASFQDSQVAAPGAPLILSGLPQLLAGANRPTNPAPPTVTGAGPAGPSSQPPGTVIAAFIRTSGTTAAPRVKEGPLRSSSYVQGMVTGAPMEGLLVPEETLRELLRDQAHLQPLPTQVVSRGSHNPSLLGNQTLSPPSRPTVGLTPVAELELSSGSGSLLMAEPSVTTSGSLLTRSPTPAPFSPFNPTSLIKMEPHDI
Chain of ELF1 (P32519 whole entry): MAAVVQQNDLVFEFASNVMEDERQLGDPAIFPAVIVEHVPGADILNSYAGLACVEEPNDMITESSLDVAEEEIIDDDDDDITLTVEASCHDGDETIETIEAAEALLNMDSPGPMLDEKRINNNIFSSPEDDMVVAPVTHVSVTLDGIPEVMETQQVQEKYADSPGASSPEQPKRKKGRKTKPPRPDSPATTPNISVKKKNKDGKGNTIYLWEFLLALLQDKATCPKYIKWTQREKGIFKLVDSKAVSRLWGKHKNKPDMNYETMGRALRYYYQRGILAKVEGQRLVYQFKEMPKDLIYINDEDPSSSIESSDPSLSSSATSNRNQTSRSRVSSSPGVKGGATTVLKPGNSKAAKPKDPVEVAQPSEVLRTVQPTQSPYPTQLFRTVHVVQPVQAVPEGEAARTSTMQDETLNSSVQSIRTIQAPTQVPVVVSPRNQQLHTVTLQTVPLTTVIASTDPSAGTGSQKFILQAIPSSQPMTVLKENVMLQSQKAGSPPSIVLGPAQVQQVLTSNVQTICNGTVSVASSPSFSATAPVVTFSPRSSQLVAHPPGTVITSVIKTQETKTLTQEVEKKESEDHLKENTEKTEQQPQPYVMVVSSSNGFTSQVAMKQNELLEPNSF
Chain of CRX (O43186 whole entry): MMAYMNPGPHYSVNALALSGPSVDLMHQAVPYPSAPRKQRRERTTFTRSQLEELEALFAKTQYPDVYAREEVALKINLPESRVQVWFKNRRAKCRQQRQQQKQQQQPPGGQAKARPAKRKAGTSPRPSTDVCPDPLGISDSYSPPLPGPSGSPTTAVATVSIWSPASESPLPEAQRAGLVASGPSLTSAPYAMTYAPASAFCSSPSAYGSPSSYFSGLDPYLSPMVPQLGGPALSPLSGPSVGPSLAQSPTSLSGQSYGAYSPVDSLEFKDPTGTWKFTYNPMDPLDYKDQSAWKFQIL

ATTTAT
binding signal (FLI1): 1.41 fold enrichment (6-mer frequency, TF over GST control) | binding signal (ELK1): 1.48 fold enrichment (6-mer frequency, TF over GST control) | binding signal (GABPA): 1.35 fold enrichment (6-mer frequency, TF over GST control) | binding signal (ERG): 1.33 fold enrichment (6-mer frequency, TF over GST control) | binding signal (ELF1): 1.32 fold enrichment (6-mer frequency, TF over GST control) | binding signal (EHF): 1.45 fold enrichment (6-mer frequency, TF over GST control) | binding signal (SPI1): 1.43 fold enrichment (6-mer frequency, TF over GST control) | binding signal (SPIB): 1.46 fold enrichment (6-mer frequency, TF over GST control) | binding signal (ELK3): 1.49 fold enrichment (6-mer frequency, TF over GST control) | binding signal (FEV): 1.34 fold enrichment (6-mer frequency, TF over GST control) | binding signal (ETV5): 1.41 fold enrichment (6-mer frequency, TF over GST control) | binding signal (HSF1): 1.68 fold enrichment (6-mer frequency, TF over GST control) | binding signal (SPIC): 1.49 fold enrichment (6-mer frequency, TF over GST control) | binding signal (ELF4): 1.35 fold enrichment (6-mer frequency, TF over GST control) | binding signal (ELK4): 1.53 fold enrichment (6-mer frequency, TF over GST control) | binding signal (ETV2): 1.44 fold enrichment (6-mer frequency, TF over GST control) | binding signal (ELF3): 1.46 fold enrichment (6-mer frequency, TF over GST control) | binding signal (CRX): 2.19 fold enrichment (6-mer frequency, TF over GST control) | binding signal (ETV1): 1.43 fold enrichment (6-mer frequency, TF over GST control)

Source: publication PMC7862700, “An all-to-all approach to the identification of sequence-specific readers for epigenetic DNA modifications on cytosine”
